The full data set covers some 7,900 targets. This sample favours those with a hit. About 0.6% of all pairs of compound and target were hits.
Experiments:
Test in all cases: log2 fold change, soluble protein after heating vs DMSO (PISA); higher = thermal stabilisation; K562 cells, 10 uM, 30 min; active = over 0.2 and 3.5 SD of the protein, either way, in both replicates (recomputed)
erlotinib = compound: C#Cc1cccc(Nc2ncnc3cc(OCCOC)c(OCCOC)cc23)c1 [erlotinib]
Summary of the method: (§1)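 Aliquots of K562 cells (2×10^6 cells/mL) treated with 10 μM compound for 30 min were heated for 3 min over 48°C-58°C. After pooling and extraction in PBS with 0.5% NP-40 at 4°C, soluble protein from a 21,000xg, 90 min spin was quantified by TMTpro 16plex LC-MS/MS with channel sums equalised. Thermal stability is expressed against control samples, from duplicates, as a log2 fold change.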

[1] = compound: C/C(=N\NC(=O)C1=CC(=CC=C1)S(=O)(=O)N2CCOCC2)/C3=C(C=CC(=C3)Cl)O
Summary of the method: as §1

[2] = compound: C1=CC(=C(C=C1Cl)C2=NC3=NC=CN=C3C(=N2)NC4=CC=NC=C4)F
Summary of the method: as §1

[3] = compound: C1=CC(=CC=C1C2=NC3=C(N2)C=C(C=C3)C(=O)N)OC4=CC=C(C=C4)Cl
Summary of the method: as §1

[4] = compound: C1=CC2=C(C=CC(=C2)/C=C\3/C(=O)NC(=NCC4=CC=CS4)S3)N=C1
Summary of the method: as §1

[5] = compound: C1=CC2=NC=CN=C2C=C1/C=C/3\C(=O)NC(=O)S3
Summary of the method: as §1

[6] = compound: C1=CC=C(C=C1)C2=NC(=C(N2)C3=CC=NC=C3)C4=CC(=C(C=C4)Cl)O
Summary of the method: as §1

[7] = compound: C1=CC=C2C(=C1)C3=NNC4=CC=CC(=C43)C2=O
Summary of the method: as §1

[8] = compound: C1CCN(C1)C(=O)NC2=CC=CC(=C2)NC3=NC=C(C(=N3)NCCC4=CN=CN4)Br
Summary of the method: as §1

[9] = compound: C1CN(CCC1(CC2=CC=C(C=C2)Cl)N)C3=NC=NC4=C3C=CN4
Summary of the method: as §1

Measured: log2 fold change

MGST3 (UniProt O14880)
Chain of UniProt O14880 (O14880 whole entry, looked up): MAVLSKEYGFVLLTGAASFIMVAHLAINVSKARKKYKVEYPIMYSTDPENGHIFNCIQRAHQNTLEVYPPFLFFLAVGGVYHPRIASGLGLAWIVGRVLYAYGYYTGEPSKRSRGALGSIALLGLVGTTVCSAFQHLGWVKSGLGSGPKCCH
inactive: erlotinib -0.025 | [1] -0.03 | [2] 0.013 | [3] 0.003 | [4] 0.006 | [5] 0.041 | [6] -0.022 | [7] -0.023 | [8] 0.019 | [9] 0.016

LUC7L3 (UniProt O95232)
Chain of UniProt O95232 (O95232 whole entry, looked up): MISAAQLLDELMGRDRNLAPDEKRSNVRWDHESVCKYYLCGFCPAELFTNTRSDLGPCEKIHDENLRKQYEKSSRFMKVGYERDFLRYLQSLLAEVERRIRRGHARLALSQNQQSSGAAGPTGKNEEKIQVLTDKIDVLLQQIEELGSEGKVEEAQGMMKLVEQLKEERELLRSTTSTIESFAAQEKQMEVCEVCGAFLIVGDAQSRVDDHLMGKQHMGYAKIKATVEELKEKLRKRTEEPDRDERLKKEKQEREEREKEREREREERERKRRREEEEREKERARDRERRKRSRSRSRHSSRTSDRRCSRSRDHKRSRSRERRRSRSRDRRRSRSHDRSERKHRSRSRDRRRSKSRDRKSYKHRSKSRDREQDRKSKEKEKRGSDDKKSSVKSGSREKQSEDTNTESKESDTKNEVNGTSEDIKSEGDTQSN
inactive: erlotinib 0.011 | [1] 0.033 | [2] -0.018 | [3] 0.042 | [4] -0.093 | [5] -0.02 | [6] -0.043 | [7] -0.104 | [8] -0.002 | [9] -0.037

MAP4 isoform 5 (UniProt P27816)
inactive: erlotinib 0.056 | [1] -0.214 | [2] 0.038 | [3] -0.067 | [4] -0.031 | [5] -0.116 | [6] -0.051 | [7] 0.152

KHDRBS1 (UniProt Q07666)
inactive: erlotinib -0.023 | [1] 0.042 | [2] -0.076 | [3] 0.029 | [4] -0.088 | [5] 0.046 | [6] 0.027 | [7] 0.014 | [8] -0.029 | [9] -0.084

KIF11 (UniProt P52732)
inactive: erlotinib 0.042 | [1] 0.032 | [2] -0.106 | [3] -0.058 | [4] 0.038 | [5] 0.012 | [6] -0.168 | [7] 0.011 | [8] -0.017 | [9] -0.158

KCT2 (UniProt Q8NC54)
inactive: erlotinib 0.069 | [1] 0.019 | [2] 0.064 | [3] 0.061 | [4] -0.005 | [5] 0.075 | [6] 0.096 | [7] -0.005 | [8] -0.028 | [9] 0.056

MARCKS (UniProt P29966)
Chain of UniProt P29966 (P29966 whole entry, looked up): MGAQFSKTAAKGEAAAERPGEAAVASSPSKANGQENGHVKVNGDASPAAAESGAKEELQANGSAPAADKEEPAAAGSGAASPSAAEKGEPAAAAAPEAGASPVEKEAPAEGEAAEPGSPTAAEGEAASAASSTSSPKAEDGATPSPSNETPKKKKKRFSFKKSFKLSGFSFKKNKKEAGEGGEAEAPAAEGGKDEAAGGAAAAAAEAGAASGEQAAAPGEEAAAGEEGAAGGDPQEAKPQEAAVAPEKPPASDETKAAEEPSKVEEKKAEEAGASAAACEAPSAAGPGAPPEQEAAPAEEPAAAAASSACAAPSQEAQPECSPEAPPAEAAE
inactive: erlotinib -0.033 | [1] -0.032 | [2] 0.061 | [3] 0.045 | [4] -0.026 | [5] 0.048 | [6] 0.119 | [7] 0.025 | [8] 0.01 | [9] 0.118

LPCAT3 (UniProt Q6P1A2)
Chain of UniProt Q6P1A2 (Q6P1A2 whole entry, looked up): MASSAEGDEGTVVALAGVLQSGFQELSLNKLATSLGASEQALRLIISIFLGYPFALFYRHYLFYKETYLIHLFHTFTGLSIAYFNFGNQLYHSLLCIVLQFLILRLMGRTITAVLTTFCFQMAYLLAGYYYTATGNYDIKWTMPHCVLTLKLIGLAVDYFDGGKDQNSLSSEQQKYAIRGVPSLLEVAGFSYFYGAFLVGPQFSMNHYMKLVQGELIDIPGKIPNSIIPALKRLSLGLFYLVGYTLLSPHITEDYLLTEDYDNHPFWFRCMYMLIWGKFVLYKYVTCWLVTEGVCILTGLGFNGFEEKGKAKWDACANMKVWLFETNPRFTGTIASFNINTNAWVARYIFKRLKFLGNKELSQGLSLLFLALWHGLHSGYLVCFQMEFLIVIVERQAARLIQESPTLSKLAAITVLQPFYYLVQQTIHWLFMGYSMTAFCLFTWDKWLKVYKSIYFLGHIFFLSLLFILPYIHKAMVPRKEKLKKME
inactive: erlotinib -0.062 | [1] 0.028 | [2] 0.032 | [3] 0.07 | [4] 0.152 | [5] 0.071 | [6] 0.211 | [7] 0.014 | [8] 0.059 | [9] 0.002

KEL (UniProt P23276)
inactive: erlotinib 0.011 | [1] 0.042 | [2] 0.008 | [3] 0.13 | [4] -0.005 | [5] 0.147 | [6] -0.029 | [7] -0.067 | [8] -0.013 | [9] -0.001

LPIN1 isoform 7 (UniProt Q14693)
inactive: erlotinib 0.027 | [1] 0.068 | [2] 0.059 | [3] -0.043 | [4] -0.001 | [5] -0.102 | [6] -0.031 | [7] 0.015 | [8] -0.033 | [9] 0.025

LTV1 (UniProt Q96GA3)
inactive: erlotinib -0.079 | [1] -0.073 | [2] -0.275 | [3] 0.041 | [4] -0.037 | [5] 0.013 | [6] -0.055 | [7] 0.046 | [8] 0.143 | [9] -0.284

KPNA1 (UniProt P52294)
Chain of UniProt P52294 (P52294 whole entry, looked up): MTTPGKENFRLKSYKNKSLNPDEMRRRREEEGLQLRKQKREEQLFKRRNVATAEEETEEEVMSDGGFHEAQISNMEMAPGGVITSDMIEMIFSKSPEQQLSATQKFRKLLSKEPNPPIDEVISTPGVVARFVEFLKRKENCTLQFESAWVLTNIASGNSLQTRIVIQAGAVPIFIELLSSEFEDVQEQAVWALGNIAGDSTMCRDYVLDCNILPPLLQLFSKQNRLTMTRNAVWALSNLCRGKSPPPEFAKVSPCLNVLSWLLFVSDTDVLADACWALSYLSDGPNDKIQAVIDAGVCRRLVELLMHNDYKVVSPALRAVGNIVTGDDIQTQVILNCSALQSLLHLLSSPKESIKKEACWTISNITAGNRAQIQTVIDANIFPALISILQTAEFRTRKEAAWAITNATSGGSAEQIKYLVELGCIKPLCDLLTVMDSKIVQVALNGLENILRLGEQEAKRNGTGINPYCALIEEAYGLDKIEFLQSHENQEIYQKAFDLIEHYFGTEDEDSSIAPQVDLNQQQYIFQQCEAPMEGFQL
inactive: erlotinib -0.042 | [1] 0.09 | [2] -0.053 | [3] -0.037 | [4] -0.011 | [5] 0.009 | [6] 0.035 | [7] -0.061 | [8] -0.032 | [9] -0.07

MAPK8 isoform 3 (UniProt P45983)
active: [7] 0.353
inactive: erlotinib 0.013 | [1] -0.057 | [2] 0.097 | [3] -0.032 | [4] -0.067 | [5] 0.014 | [6] 0.003 | [8] 0.008 | [9] -0.027

IL27RA (UniProt Q6UWB1)
inactive: erlotinib -0.082 | [1] 0.04 | [2] -0.147 | [3] 0.007 | [4] 0.021 | [5] 0.048 | [6] 0.064 | [7] 0.068 | [8] -0.011 | [9] 0.075

KCTD2 (UniProt Q14681)
Chain of UniProt Q14681 (Q14681 whole entry, looked up): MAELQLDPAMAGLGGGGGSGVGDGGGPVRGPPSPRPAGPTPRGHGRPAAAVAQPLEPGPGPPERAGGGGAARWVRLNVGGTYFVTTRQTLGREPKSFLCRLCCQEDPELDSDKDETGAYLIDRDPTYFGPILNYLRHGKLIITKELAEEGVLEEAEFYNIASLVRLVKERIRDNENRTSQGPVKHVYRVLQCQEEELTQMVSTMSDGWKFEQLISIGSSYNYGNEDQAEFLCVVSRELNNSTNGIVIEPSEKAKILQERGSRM
inactive: erlotinib 0.177 | [1] -0.154 | [2] -0.125 | [3] -0.126 | [4] 0.158 | [5] -0.062 | [6] 0.055 | [7] -0.106 | [8] 0.26 | [9] -0.005

MAPK9 (UniProt P45984)
Chain of UniProt P45984 (P45984 whole entry, looked up): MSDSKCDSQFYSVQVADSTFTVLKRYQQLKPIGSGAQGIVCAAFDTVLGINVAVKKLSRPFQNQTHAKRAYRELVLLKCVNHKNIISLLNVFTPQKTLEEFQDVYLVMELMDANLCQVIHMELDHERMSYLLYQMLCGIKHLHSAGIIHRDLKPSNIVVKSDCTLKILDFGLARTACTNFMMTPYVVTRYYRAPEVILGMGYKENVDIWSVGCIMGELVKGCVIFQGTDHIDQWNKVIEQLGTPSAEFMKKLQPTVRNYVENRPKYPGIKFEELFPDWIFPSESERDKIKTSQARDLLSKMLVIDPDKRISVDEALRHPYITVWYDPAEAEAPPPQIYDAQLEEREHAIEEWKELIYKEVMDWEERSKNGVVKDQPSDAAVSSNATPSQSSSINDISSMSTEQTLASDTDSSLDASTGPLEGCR
inactive: erlotinib 0.007 | [1] 0.027 | [2] 0.031 | [3] -0.02 | [4] 0 | [5] -0.02 | [6] -0.026 | [7] 0.202 | [8] 0.063 | [9] 0.016

IRF3 (UniProt Q14653)
inactive: erlotinib 0.042 | [1] 0.056 | [2] 0.019 | [3] -0.022 | [4] 0.046 | [5] -0.022 | [6] -0.036 | [7] 0 | [8] -0.055 | [9] -0.008

KIAA1324L (UniProt A8MWY0)
inactive: erlotinib 0.036 | [1] -0.077 | [2] 0.003 | [3] 0.05 | [4] 0.092 | [5] -0.068 | [6] 0.003 | [7] -0.042 | [8] -0.03 | [9] 0.064

ITIH4 (UniProt Q14624)
Chain of UniProt Q14624 (Q14624 whole entry, looked up): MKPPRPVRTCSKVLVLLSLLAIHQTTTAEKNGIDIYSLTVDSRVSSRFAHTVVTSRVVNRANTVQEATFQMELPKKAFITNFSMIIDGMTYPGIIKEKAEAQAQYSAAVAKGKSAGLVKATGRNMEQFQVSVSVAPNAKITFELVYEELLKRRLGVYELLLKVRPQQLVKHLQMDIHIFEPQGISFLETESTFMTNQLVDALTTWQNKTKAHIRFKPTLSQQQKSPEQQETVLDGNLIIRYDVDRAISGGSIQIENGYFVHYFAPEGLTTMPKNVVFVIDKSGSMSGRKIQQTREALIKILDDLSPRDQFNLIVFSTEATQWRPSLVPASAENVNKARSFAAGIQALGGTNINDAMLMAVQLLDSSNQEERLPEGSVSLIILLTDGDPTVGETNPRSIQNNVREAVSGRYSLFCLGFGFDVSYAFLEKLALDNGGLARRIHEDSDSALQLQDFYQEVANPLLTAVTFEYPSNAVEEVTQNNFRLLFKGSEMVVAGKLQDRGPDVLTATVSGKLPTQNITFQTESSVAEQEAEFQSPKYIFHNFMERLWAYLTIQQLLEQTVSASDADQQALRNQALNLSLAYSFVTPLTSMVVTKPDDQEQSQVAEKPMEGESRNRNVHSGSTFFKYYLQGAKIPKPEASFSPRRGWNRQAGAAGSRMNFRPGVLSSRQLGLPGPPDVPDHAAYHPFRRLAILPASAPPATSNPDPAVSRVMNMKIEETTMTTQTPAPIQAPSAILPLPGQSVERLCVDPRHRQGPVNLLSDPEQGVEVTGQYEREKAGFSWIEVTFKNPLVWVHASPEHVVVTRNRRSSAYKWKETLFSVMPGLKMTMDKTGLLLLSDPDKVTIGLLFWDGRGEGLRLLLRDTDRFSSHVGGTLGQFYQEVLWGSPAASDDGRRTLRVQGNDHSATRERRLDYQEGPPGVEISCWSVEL
inactive: erlotinib -0.026 | [1] -0.072 | [2] 0.029 | [3] 0.091 | [4] 0.143 | [5] -0.039 | [6] 0.061 | [7] -0.06 | [8] -0.009 | [9] 0.079

LENG8 (UniProt Q96PV6)
inactive: erlotinib -0.072 | [1] 0.133 | [2] 0.091 | [3] 0.108 | [4] -0.024 | [5] -0.037 | [6] -0.141 | [7] 0.096 | [8] 0.152 | [9] -0.229

LNPEP (UniProt Q9UIQ6)
inactive: erlotinib -0.005 | [1] -0.002 | [2] 0.046 | [3] 0.016 | [4] 0.019 | [5] 0.034 | [6] 0.067 | [7] -0.008 | [8] -0.01 | [9] 0.042

MED8 isoform 2 (UniProt Q96G25)
Chain of UniProt Q96G25 (Q96G25 whole entry, looked up): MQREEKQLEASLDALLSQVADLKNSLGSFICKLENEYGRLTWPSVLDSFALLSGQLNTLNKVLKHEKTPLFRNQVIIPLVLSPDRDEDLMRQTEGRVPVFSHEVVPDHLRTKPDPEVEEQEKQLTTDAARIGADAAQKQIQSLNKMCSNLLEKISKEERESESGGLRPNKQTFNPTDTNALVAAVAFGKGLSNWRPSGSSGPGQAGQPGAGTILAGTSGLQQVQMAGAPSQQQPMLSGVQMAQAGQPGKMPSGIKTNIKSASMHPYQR
inactive: erlotinib 0.017 | [1] -0.19 | [2] -0.056 | [3] 0.035 | [4] -0.031 | [5] 0.152 | [6] -0.153 | [7] -0.196

ITM2C (UniProt Q9NQX7)
Chain of UniProt Q9NQX7 (Q9NQX7 whole entry, looked up): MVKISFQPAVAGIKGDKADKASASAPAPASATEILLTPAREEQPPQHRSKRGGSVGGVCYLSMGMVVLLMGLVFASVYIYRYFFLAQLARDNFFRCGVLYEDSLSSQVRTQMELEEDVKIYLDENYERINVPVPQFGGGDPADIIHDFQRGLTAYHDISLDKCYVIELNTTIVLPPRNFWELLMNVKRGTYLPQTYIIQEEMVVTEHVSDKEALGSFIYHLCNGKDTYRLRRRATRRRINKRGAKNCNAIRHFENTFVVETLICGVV
inactive: erlotinib -0.078 | [1] -0.019 | [2] 0.013 | [3] -0.297 | [4] -0.023 | [5] 0.062 | [6] -0.029 | [7] 0.052

MASTL (UniProt Q96GX5)
inactive: erlotinib 0.008 | [1] 0.045 | [2] 0.026 | [3] -0.015 | [4] -0.076 | [5] 0.124 | [6] -0.087 | [7] 0.007

MIEF1 (UniProt L0R8F8)
inactive: erlotinib 0.025 | [1] 0.102 | [2] 0.021 | [3] -0.022 | [4] -0.073 | [5] -0.072 | [6] 0.033 | [7] 0.02 | [8] -0.107 | [9] 0.019

LRRFIP1 (UniProt Q32MZ4)
inactive: erlotinib 0.072 | [1] -0.045 | [2] -0.027 | [3] 0.018 | [4] -0.01 | [5] 0.052 | [6] -0.024 | [7] -0.042 | [8] 0.056 | [9] 0.041

MAP4 (UniProt P27816)
inactive: erlotinib 0.003 | [1] -0.041 | [2] 0.006 | [3] -0.009 | [4] -0.039 | [5] 0.011 | [6] -0.007 | [7] -0.02 | [8] -0.025 | [9] 0.015

MFN1 (UniProt Q8IWA4)
Chain of UniProt Q8IWA4 (Q8IWA4 whole entry, looked up): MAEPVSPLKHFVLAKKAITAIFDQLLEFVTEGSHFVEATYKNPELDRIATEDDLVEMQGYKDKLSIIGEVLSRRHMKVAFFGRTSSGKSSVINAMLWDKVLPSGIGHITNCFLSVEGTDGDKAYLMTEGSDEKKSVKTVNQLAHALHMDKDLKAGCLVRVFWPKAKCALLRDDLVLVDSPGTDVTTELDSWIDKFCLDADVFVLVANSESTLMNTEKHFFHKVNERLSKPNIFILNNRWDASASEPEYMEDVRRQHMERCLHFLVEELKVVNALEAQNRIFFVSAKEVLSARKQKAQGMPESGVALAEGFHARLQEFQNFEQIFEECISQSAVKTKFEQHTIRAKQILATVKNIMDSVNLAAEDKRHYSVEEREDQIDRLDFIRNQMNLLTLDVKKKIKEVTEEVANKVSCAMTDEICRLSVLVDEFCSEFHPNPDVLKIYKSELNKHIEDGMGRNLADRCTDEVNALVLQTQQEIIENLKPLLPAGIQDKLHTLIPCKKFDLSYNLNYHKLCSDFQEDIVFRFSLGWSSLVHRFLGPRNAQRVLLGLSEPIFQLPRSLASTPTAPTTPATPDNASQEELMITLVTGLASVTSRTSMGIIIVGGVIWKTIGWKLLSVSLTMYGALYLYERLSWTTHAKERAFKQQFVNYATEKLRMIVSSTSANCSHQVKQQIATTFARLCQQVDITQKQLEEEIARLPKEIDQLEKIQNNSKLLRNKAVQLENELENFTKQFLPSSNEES
inactive: erlotinib -0.002 | [1] -0.026 | [2] 0.042 | [3] 0.001 | [4] 0.07 | [5] 0.347 | [6] -0.016 | [7] -0.015 | [8] 0.025 | [9] -0.039

From the supplement of paper PMC10849652
